Source: ChEMBL document CHEMBL4513216, “Probing the Open Global Health Chemical Diversity Library for Multistage-Active Starting Points for Next-Generation Antimalarials” (ACS Infect Dis, 2020)
The campaign covered roughly 69,000 compounds. About 8,600 (12%) showed an effect of 50% or more. Shown is part of a subset that was picked to be rich in strong results.

These compounds were tested on Plasmodium berghei (assay: Screen against P. berghei liver stage (PbLuc), transformed with Luciferase, at 10uM). Conditions: tested at 10 uM.
Format: functional, HepG2

Structure (SMILES)	INHIBITION [%]
CCCN1C[C@@H]2CC[C@H]1CN(Cc1ccc(Cn3cccn3)cc1)C2	-27.5
Cc1cc(C(=O)N2CCN(Cc3ccsc3)CC2)n(C)n1	-3.2
Cc1nc(CN2CCN(C(=O)Cc3cccc(Cl)c3)CC2)no1	-2.04
Cc1cc(C)nc(NCCCC(=O)NCCn2ccc3ccccc32)n1	28.5
O=C1NC[C@H]2CN(Cc3ccccn3)CCN12	-17.2
CCc1ccc(C(=O)Nc2ccc3c(c2)N(C)CCN(C)C3)o1	66.9
COc1ccc2c(c1)OCC(Cc1cncc(N)c1)C2 (stereo unspecified)	61.1
c1ccc2oc(CN3CCCC3Cn3cncn3)nc2c1 (stereo unspecified)	-4.94
COCC(=O)NC1CC2(CCN(CC3CC3)CC2)Oc2ccccc21 (stereo unspecified)	-2.35
CCc1c(C(=O)N2CCN(c3cnccn3)CC2)cnn1C(C)(C)C	-0.219
CC(C)c1csc(C2CCCN(C(=O)c3ccc(=O)n(C)n3)C2)n1 (stereo unspecified)	-7.48
CCC/C=C/c1ccc(CN2CCCC2)cn1	-4.51
CC(C)c1nnc(NC(=O)CCc2cc(F)ccc2F)[nH]1	53.3
Cc1ccc(CN2CCc3ncnc(OC(C)C)c3CC2)s1	-34.6
Cc1[nH]nc(CCC(=O)N2C[C@@H]3CC[C@H]2CN(C(=O)N(C)C)C3)c1C	45.4
COc1cc2cc(C)c(SCCN3CCCC3)nc2cc1OC	33.2

Structure (SMILES)	INHIBITION [%]
COc1ccc(C)cc1CN1CCn2cccc2C1C (stereo unspecified)	84.2
COC1CCN(c2ccc(F)cc2CN(C)S(C)(=O)=O)CC1	4.52
Cc1cc(C(=O)NCc2ccc(-c3n[nH]cc3C(=O)N(C)C)cc2)on1	39.35
Cc1csc(CCNC(=O)N2CCC(NC(=O)OC(C)(C)C)CC2)n1	13.3
Cc1oncc1C(=O)N1CCC2(CCN(Cc3cccc(F)c3)C2=O)C1 (stereo unspecified)	1.48
O=S(=O)(NCc1ccc(S(=O)(=O)N2CCCC2)s1)c1ccc(Cl)c(Cl)c1	40.6
COc1ccc(NC(=O)Nc2c(O)c3ccccc3oc2=O)cc1	33.6
Cn1cccc1C(=O)N1CCCC1c1ccc(CN2CCOCC2)cn1 (stereo unspecified)	13.7375
COc1ccc(CNc2cccnc2-n2cccn2)c(OC)c1OC	41.5
Cc1cnn(CCNC(C)c2nnc(-c3ccccc3)o2)c1 (stereo unspecified)	54.8
O=C(C1CCCC1)N1CCC(c2ccnc(Nc3cnccn3)n2)C1 (stereo unspecified)	22
CCc1nccn1C1CCCN(C(=O)c2ccc(NC3CC3)nc2)C1 (stereo unspecified)	-40.0335
CCc1ccc(C(=O)N2CCCC3(CCCC(=O)N3C)C2)cc1 (stereo unspecified)	30.9
Cc1ccc(CN2Cc3nccn3CC(Cn3cncn3)C2)s1 (stereo unspecified)	-9.02
CC(C)(C(=O)NCC1CCN(Cc2ccccn2)C1)c1ccccc1 (stereo unspecified)	49.2
